Structures are written as SMILES. Among all 340,000 compounds or so, about 1,700 (0.5%) were called active. Only a selection was taken, and actives are over-represented in it overall. Unmarked numbers belong to inactive results. No stated cut-off is given here; in the data, active means inhibition above about 36%; inactive means the rest.

Broadly, the inhibition is the drop in the measured response relative to a control, in per cent.

This assay deals with Serine protease HTRA1 (Homo sapiens) (UniProt Q92743). Nature of the assay: HTRA1 serine protease inhibitors, primary screen, biochemical, fluorescence polarization, HTS (AID 504803).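 Further: 0% = enzyme with DMSO and 100% = wells lacking enzyme.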 The following applies: recombinant HTRA1, FP-rhodamine activity-based probe, at 5.96 µM, active compounds read high. For orientation: In fluorescence polarisation assays a small probe gives low polarisation when free and higher when bound to something large.
Chain of Serine protease HTRA1 (Homo sapiens) (Q92743 whole entry, looked up): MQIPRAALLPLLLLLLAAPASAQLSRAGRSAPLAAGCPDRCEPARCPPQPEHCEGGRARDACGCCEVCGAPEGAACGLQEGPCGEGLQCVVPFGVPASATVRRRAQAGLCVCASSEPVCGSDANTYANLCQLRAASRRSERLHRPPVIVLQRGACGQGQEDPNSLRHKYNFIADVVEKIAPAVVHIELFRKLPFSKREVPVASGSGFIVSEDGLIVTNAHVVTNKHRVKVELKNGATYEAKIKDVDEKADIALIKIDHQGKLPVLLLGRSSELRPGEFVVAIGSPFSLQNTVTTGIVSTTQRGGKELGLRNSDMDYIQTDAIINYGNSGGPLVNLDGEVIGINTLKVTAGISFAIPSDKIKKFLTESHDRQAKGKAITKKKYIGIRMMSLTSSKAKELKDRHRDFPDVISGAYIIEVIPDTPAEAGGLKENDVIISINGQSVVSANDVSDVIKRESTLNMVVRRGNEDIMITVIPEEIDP
Turning to `C[C@@H]1CN([C@@H](C)CO)C(=O)c2cc(Br)cnc2O[C@H]1CN(C)Cc1ccc(-c2ccccc2)cc1`, the inhibition was -13.1%.
As to `O=C(OCc1ccccc1)N1CCC2CC1c1ccc(-c3ccc4c(c3)OCO4)cc12` (centres undefined), the inhibition is -25%.
The figure for `O=NN(CCCl)C(=O)NCCc1cccc[n+]1[O-]` is 1.62%; for `C[C@@H]1CN([C@@H](C)CO)S(=O)(=O)c2ccc(-c3ccc(C(=O)N(C)C)cc3)cc2O[C@@H]1CN(C)Cc1ccccc1C(=O)O` it is -0.74%; for `COc1ccc(-c2csc(Nc3cccc(C)n3)n2)cc1OC` it is 13.4%.
The figure for `COc1cccc2sc(NNC(=O)c3nc4ccccc4s3)nc12` is 39.4% (active); for `C[C@@H]1CN([C@H](C)CO)S(=O)(=O)c2ccc(C#C[C@@H](C)O)cc2O[C@@H]1CN(C)Cc1ccc(-c2ccccc2)cc1` it is -54%.
With `COc1ccc(/C=C/C(=O)c2cc(Br)ccc(=O)c2O)cc1`, the inhibition is 61% (active).
Regarding `Cn1c(CCN2CCN(c3ccccn3)CC2)nc2cc(NS(=O)(=O)c3ccc(F)cc3)ccc21`, the inhibition was -0.52%.
The same measure for `O=C(COC(=O)/C=C/c1cccc(Cl)c1)NCCc1ccccc1`: 4.91%; for `CCN(CC)c1ccc(/C=N/Nc2nc(C)cc(C)n2)c(O)c1`: 63.8% (active).
The figure for `COc1cc(NC(=O)C2=C(C)OCCS2)c(Cl)cc1C(=O)NCCCN1CCCC(C)C1` (centres undefined) is -6.48%; for `COc1ccc(C(=O)c2oc3ccc(Br)cc3c2NC(C)=O)cc1` it is -1.73%.
Consider `C[C@H]1CN([C@@H](C)CO)S(=O)(=O)c2ccc(-c3cccc(F)c3)cc2O[C@@H]1CN(C)C`, for which the inhibition was 0.65%.
On to `COc1ccc(-c2ccc(CN3C(CC(C)C)C(=O)N(Cc4cn(CC5CCCCC5)nn4)CCS3(=O)=O)cc2)cc1` (centres undefined), for which the inhibition was -45.1%.
The same measure for `NC(=O)NC(=O)C(OC(=O)CCNS(=O)(=O)c1ccccc1)c1ccccc1` (centres undefined): 36.7% (active); for `COc1cc(C(=O)OCCCN2CCOCC2)cc(OC)c1OC`: -2.46%; for `CSc1ncnc2c1ncn2CCCNCc1cccs1`: 3.07%.
The same measure for `CCCN(CCC)C(=O)C1c2ccccc2Oc2ccccc21`: 38.1% (active); for `O=C(C1CCCO1)N1CCN(C(=O)C23CC4CC(CC(C4)C2)C3)CC1` (centres undefined): 9.09%; for `CC(C)N=C1CCCC1C(=S)SSC(=S)C1CCCC1=NC(C)C` (centres undefined): 13.4%.
The same measure for `CCCc1c(C)nc2scc(-c3ccc(Cl)cc3)n2c1=O`: 0.07%; for `COc1ccc(OC)c(-c2csc(NC(=O)C3=NNC(=O)CC3)n2)c1`: -2.91%; for `Nc1nonc1-n1nnc(C(=O)N/N=C/c2c[nH]c3ccccc23)c1-c1ccccc1`: -3.11%.

The values are drawn from PubChem BioAssay AID504803 (The Scripps Research Institute Molecular Screening Center, 2011).
